“And” between values parts separate entries of the source, which are not always exact repeats. Equal values may be shown once. Records with an inconclusive call do not appear. A structure can be active in one record and inactive in another. The source made the active and inactive calls. Unless noted, calls come from the whole dose curve; as a rule, active = well fitted curve in the direction sought with a large enough effect in the repeat runs; inconclusive = weak or mixed curves; inactive = no such curve, though single readings can be large; an effect the other way counts as inactive or inconclusive.

The nature of assay [1]: qHTS assay to identify small molecule agonists of the peroxisome proliferator-activated receptor delta (PPARd) signaling pathway - cell viability counter screen (AID 743211). Note: nearly all actives have a fitted effect of over 55% in size. Note: potency is the fitted concentration of half-maximal effect. The procedure, abridged: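 qHTS cell viability: PPARd-bla HEK293H; 17 h cpd, 37C; CellTiter-Glo, luminescence at 30 min RT.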
Background: In qHTS, concentration-response curves come from the screen itself.

Assay [2] deals with Peroxisome proliferator-activated receptor delta (Homo sapiens) (UniProt Q03181). Nature of the assay: qHTS assay to identify small molecule agonists of the peroxisome proliferator-activated receptor delta (PPARd) signaling pathway (AID 743212; calls by dose curve;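 note: HEK293H cells with PPARd UAS beta-lactamase reporter GeneBLAzer system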). The procedure, abridged: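 Beta-lactamase reporter read by fluorescence (LiveBLAzer B/G FRET, 2 h, room temperature). Test agents, in DMSO, incubated at 37 C with PPARd-bla HEK293H cells.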
Peroxisome proliferator-activated receptor delta (Homo sapiens), sequence (Q03181 whole entry, looked up): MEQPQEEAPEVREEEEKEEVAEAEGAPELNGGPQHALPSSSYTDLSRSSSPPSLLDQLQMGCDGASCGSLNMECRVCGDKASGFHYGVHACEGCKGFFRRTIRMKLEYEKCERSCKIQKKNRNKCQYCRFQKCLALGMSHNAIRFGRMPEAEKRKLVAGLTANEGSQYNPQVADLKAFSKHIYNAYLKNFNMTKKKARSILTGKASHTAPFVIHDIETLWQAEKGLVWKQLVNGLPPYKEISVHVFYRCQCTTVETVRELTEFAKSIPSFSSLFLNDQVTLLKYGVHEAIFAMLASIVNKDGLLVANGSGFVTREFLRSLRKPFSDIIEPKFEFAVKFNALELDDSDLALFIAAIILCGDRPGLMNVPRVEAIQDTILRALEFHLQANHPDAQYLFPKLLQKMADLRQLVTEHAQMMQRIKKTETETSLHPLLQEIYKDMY

A short description of assay [3]: qHTS assay to identify small molecule antagonists of the peroxisome proliferator-activated receptor delta (PPARd) signaling pathway - cell viability counter screen (AID 743213). Note: nearly all actives have a fitted effect of over 50% in size. Note: potency is the fitted concentration of half-maximal effect. An outline of the steps:
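Luminescence from CellTiter-Glo, added after the bla read and incubated 30 min at room temperature, gives viability of HEK293H PPARd-bla cells exposed to compounds for 17 h at 37 C with 300 nM L165041.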

Assay [4] deals with Peroxisome proliferator-activated receptor delta (Homo sapiens) (UniProt Q03181). As to the kind of experiment: qHTS assay to identify small molecule antagonists of the peroxisome proliferator-activated receptor delta (PPARd) signaling pathway (AID 743215; active = well fitted inhibition curve with a large enough effect in the signal ratio in the repeat runs, not every such curve was filed as active; the % refers to the signal ratio;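 note: cells stimulated with agonist L165041 at 300 nM final during compound exposure; series mostly up to about 62 µM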). An outline of the steps:
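Here, a reporter line (HEK293H, beta-lactamase under a UAS) measures PPARd signaling. Compounds are tested against agonist L165041 at 300 nM final concentration over 17 h at 37 C, with fluorescence read after substrate.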

Assay [5] in a line: qHTS assay to identify small molecule agonists of the farnesoid-X-receptor (FXR) signaling pathway - cell viability counter screen (AID 743218). Note: nearly all actives have a fitted effect of over 45% in size. Note: potency is the fitted concentration of half-maximal effect. The procedure, abridged:
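Quantitative HTS counter screen measuring ATP-based viability via CellTiter-Glo luminescence in HEK 293T cells carrying a UAS-driven beta-lactamase reporter, after 16 h compound exposure at 37 C.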

Assay [6] can be described thus: qHTS assay to identify small molecule antagonists of the farnesoid-X-receptor (FXR) signaling pathway - cell viability counter screen (AID 743221; active = well fitted cell-killing curve with a large enough effect in the repeat runs, not every such curve was filed as active; note: nearly all actives have a fitted effect of over 50% in size; note: potency is the fitted concentration of half-maximal effect). The procedure, abridged:
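After a 5 h settling period, FXR-bla HEK 293T cells receive compound and chenodeoxycholic acid (50 uM final) and incubate 16 h at 37 C; CellTiter-Glo luminescence, read after 30 min at room temperature, reports cell viability.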

Assay [7] deals with Vitamin D3 receptor (Homo sapiens) (UniProt P11473). As to the kind of experiment: qHTS assay to identify small molecule agonists of the vitamin D receptor (VDR) signaling pathway (AID 743222; calls by dose curve). An outline of the steps: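 Tox21 cell reporter format: VDR-bla line, 16 h compound exposure in 5% CO2 at 37C, then fluorescence intensity after 2 h with LiveBLAzer B/G FRET substrate.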
Vitamin D3 receptor (Homo sapiens), sequence (P11473 whole entry, looked up): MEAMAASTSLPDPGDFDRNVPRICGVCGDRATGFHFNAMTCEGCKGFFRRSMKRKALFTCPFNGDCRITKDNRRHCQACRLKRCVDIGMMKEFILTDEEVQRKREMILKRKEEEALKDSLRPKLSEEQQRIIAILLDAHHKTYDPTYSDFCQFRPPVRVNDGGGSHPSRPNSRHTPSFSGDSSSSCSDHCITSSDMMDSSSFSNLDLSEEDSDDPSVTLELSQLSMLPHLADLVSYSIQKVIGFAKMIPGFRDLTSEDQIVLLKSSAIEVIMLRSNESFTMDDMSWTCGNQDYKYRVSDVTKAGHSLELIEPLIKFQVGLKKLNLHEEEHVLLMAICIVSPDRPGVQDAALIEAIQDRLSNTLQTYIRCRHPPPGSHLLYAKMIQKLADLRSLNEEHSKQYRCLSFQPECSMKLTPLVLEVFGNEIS

For assay [8] the target is unchanged. Nature of the assay: qHTS assay to identify small molecule antagonists of the vitamin D receptor (VDR) signaling pathway (AID 743223; active = well fitted inhibition curve with a large enough effect in the signal ratio in the repeat runs, not every such curve was filed as active; the % refers to the signal ratio). An outline of the steps:
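Reporter line VDR-bla; stimulus 1alpha,25-(OH)2 vitamin D3, 3 nM final; compound co-addition, 16 h 37C/5% CO2; LiveBLAzer B/G substrate 2 h RT; fluorescence intensity.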

Assay [9] in a line: qHTS assay to identify small molecule agonists of the vitamin D receptor (VDR) signaling pathway - cell viability counter screen (AID 743224). Note: nearly all actives have a fitted effect of over 50% in size. Note: potency is the fitted concentration of half-maximal effect. An outline of the steps:
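CellTiter-Glo viability readout on VDR-bla cells, measured after 16 h of compound treatment at 37C in the same wells.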

A short description of assay [10]: qHTS assay to identify small molecule antagonists of the vitamin D receptor (VDR) signaling pathway - cell viability counter screen (AID 743225). Note: nearly all actives have a fitted effect of over 50% in size. Note: potency is the fitted concentration of half-maximal effect. An outline of the steps:
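Parallel cytotoxicity test: VDR-UAS-bla HEK 293T, 3 nM (final) 1-alpha,25-dihydroxyvitamin D3 with test compound, 16 h, 37C. Endpoint is CellTiter-Glo luminescence in the same wells.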

Assay [11] can be described thus: qHTS assay to identify small molecule agonists of the NFkB signaling pathway - cell viability counter screen (AID 1159515; calls by dose curve; note: nearly all actives have a fitted effect of over 55% in size; note: potency is the fitted concentration of half-maximal effect). An outline of the steps: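 Tox21 library compounds were tested for cytotoxicity against NFkB-bla ME-180 cells during a 5 hr exposure at 37 C. CellTiter-Glo luminescence served as the viability read-out.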
Assay [12] in a line: qHTS assay to identify small molecule agonists of the AP-1 signaling pathway - cell viability counter screen (AID 1159525; calls by dose curve; note: nearly all actives have a fitted effect of over 55% in size; note: potency is the fitted concentration of half-maximal effect). An outline of the steps: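 Each titration point was normalised to DMSO and tetra n-octyl ammonium bromide controls. The read was Cell Titer Glo luminescence after 30 min at RT, following 5 h compound exposure of ME-180 AP-1-bla cells at 37 °C.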
Assay [13] in a line: qHTS assay to identify small molecule agonists of the AP-1 signaling pathway (AID 1159526; calls by dose curve).
Assay [14] deals with Retinoic acid receptor RXR-alpha (Homo sapiens) (UniProt P19793). As to the kind of experiment: qHTS assay to identify small molecule agonists of the RXR signaling pathway (AID 1159527; calls by dose curve; note: nearly all actives have a fitted effect of over 35% in size). An outline of the steps: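 16 hr incubation of compound-treated RXR-alpha-UAS-bla HEK 293T cells (2% charcoal-stripped FBS, 37 C) preceded a 2 hr room-temperature LiveBLAzer FRET substrate step and blue/green fluorescence measurement.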
Retinoic acid receptor RXR-alpha (Homo sapiens), sequence (P19793 whole entry, looked up): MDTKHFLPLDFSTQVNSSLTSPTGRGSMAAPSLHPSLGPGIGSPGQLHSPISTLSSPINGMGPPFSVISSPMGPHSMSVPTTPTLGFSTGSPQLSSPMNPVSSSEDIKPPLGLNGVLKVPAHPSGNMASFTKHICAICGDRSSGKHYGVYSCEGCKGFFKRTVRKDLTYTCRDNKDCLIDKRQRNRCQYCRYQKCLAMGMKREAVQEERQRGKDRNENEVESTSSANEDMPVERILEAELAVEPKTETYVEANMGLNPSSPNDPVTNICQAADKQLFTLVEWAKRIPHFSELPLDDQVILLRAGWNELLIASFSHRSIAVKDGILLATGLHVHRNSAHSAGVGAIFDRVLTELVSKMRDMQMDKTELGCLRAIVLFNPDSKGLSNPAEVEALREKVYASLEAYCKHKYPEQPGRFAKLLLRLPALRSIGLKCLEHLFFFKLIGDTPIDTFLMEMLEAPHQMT

A short description of assay [15]: qHTS assay to identify small molecule agonists of the endoplasmic reticulum stress response signaling pathway (AID 1159516; active = well fitted activation curve with a large enough effect in the signal ratio in the repeat runs, not every such curve was filed as active; the % refers to the signal ratio). The procedure, abridged:
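Fluorescence at 460 and 530 nm (405 nm excitation) reports beta-lactamase from an ER stress response element in HeLa cells treated 5 hr at 37 C.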

Assay [16] in a line: qHTS assay to identify small molecule agonists of the endoplasmic reticulum stress response signaling pathway - cell viability counter screen (AID 1159517; calls by dose curve). The procedure, abridged:
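Cytotoxicity of test compounds toward ESRE-bla HeLa cells was assessed after 5 hr exposure. The luminescent CellTiter-Glo signal was measured 30 min after reagent addition.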

The nature of assay [17]: qHTS assay to identify small molecule antagonists of the retinoid-related orphan receptor gamma (ROR-gamma) signaling pathway - cell viability counter screen (AID 1159520). Note: nearly all actives have a fitted effect of over 50% in size. Note: potency is the fitted concentration of half-maximal effect. An outline of the steps: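 Tet-on ROR gamma CHO cells (1,000/well) were plated 4 hr, given compounds in DMSO for 2 hr at 37 C, then induced with 1 uM final doxycycline for 16 hr. Viability was read as ATP by CellTiter-Glo luminescence after 30 min.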

Assay [18] has as its target Nuclear receptor ROR-gamma (Homo sapiens) (UniProt P51449). Nature of the assay: qHTS assay to identify small molecule antagonists of the retinoid-related orphan receptor gamma (ROR-gamma) signaling pathway (AID 1159521; note: nearly all actives have a fitted effect of over 50% in size; note: potency is the fitted concentration of half-maximal effect). The procedure, abridged: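 Decreased RORE-driven luciferase luminescence indicates antagonism. Tet-on RORγ CHO cells received compound, then 1 uM final doxycycline 2 h later; signal read after 16 h incubation.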

Assay [19] has as its target Bile acid receptor (Homo sapiens) (UniProt Q96RI1). Nature of the assay: qHTS assay to identify small molecule antagonists of the farnesoid-X-receptor (FXR) signaling pathway (AID 743217; active = well fitted inhibition curve with a large enough effect in the signal ratio in the repeat runs, not every such curve was filed as active; the % refers to the signal ratio). An outline of the steps: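 Test compounds are pin-transferred onto FXR-bla HEK 293T cells, then chenodeoxycholic acid is added at 50 uM final. After 16 h at 37 °C, LiveBLAzer B/G substrate is applied for 2 h at room temperature and fluorescence read.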

For assay [20] the target is unchanged. As to the kind of experiment: qHTS assay to identify small molecule agonists of the farnesoid-X-receptor (FXR) signaling pathway (AID 743220; active = well fitted activation curve with a large enough effect in the signal ratio in the repeat runs, not every such curve was filed as active; the % refers to the signal ratio). The procedure, abridged:
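FXR-UAS-bla HEK 293T cells carrying a UAS-driven beta-lactamase reporter were plated for 5 h at 37C/5% CO2, then exposed to DMSO-dissolved Tox21 10K compounds for 16 h at 37C. A LiveBLAzer B/G FRET substrate was loaded for 2 h at room temperature before fluorescence reading.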

Bile acid receptor (Homo sapiens), sequence (Q96RI1 whole entry, looked up): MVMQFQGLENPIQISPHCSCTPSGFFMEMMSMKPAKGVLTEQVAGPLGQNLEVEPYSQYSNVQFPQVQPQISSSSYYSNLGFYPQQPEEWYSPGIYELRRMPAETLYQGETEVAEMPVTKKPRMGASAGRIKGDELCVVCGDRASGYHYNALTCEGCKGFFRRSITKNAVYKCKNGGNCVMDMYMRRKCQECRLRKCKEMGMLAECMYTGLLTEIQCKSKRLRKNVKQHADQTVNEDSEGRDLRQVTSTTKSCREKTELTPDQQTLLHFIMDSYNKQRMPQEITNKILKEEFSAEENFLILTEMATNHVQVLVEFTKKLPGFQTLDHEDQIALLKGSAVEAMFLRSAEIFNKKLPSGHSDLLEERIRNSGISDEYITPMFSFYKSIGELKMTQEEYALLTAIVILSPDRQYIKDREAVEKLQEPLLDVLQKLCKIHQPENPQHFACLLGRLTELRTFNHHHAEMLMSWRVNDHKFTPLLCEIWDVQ

With `ClCc1ccc(Cl)cc1Cl`, the Potency entry in assay [1], in assay [2], in assay [3], in [4], in assay [5] and in [6] was “inactive” throughout. For the same compound, the Potency entry in [7], in [8], in assay [9], in [10], in assay [11] and in assay [12] was “inactive” in each case. Further, the Potency result in [13] was “inactive”. The call in assay [14] was inactive.
In the case of `CCCN(CC)CC1COC2(CCC(C(C)(C)C)CC2)O1` (stereo unspecified), the Potency entry in [1], in assay [2], in assay [3], in assay [5], in [6] and in [7] was “inactive” throughout. The Potency result in assay [8], in [9], in assay [10], in assay [15], in [16] and in [17] was “inactive” throughout. Further, the Potency result in [18], in assay [12] and in assay [13] was “inactive” throughout.
Consider `Clc1ccc(CCC(Cn2ccnc2)Sc2c(Cl)cccc2Cl)cc1` (stereo unspecified), for which the Potency in assay [1] was 29.8 µM (active); in [11], 23.9 µM (active); in assay [12], 26.8 µM (active). Further, the Potency result in [2] and in [7] was “inactive” throughout.
As for `FC(F)(F)c1cccc(C2=CCN(CCc3ccc4ccccc4c3)CC2)c1`, the Potency entry in [1], in assay [2], in [3], in [19], in assay [5] and in assay [6] was “inactive” throughout. The Potency result in assay [7], in assay [8], in assay [10], in assay [15], in assay [16] and in assay [17] was “inactive” in each case. Also, the Potency entry in [18] and in assay [12] was “inactive” in each case. In addition, the call in assay [20] was inactive.
`CCCCN(CCCC)C(=S)[S-].CCCCN(CCCC)C(=S)[S-].[Zn+2]`: the Potency in [1] was 6.16 µM (active); in assay [3], 12.3 µM (active); in assay [5], 8.7 µM (active); in assay [6], 13.8 µM (active); in assay [9] it was 5.49 µM (active); in assay [10], 11 µM (active). Also, the Potency in [18] was 13.7 µM (active). For the same compound, the Potency entry in assay [11] is “inactive”.
As for `CC(C)(C)OO`, the Potency result in assay [1], in [2], in assay [3], in [4], in assay [5] and in assay [6] was “inactive” throughout. Besides, the Potency entry in assay [7], in assay [9], in assay [10], in assay [15], in assay [16] and in [17] was “inactive” throughout. Moreover, the Potency result in assay [18], in assay [12] and in [13] was “inactive” each time.
As to `O=C(O)COc1nc(Cl)c(Cl)cc1Cl`, the Potency result in assay [1], in assay [6], in assay [7], in assay [15], in [16] and in assay [17] was “inactive” throughout. Moreover, the Potency entry in [12] and in assay [13] was “inactive” in each case. Also, in assay [20], the outcome was inactive.
On to `BrCBr`, for which the Potency entry in [1], in assay [2], in assay [3], in assay [4], in [5] and in [6] was “inactive” throughout. For the same compound, the Potency entry in [7], in assay [8], in assay [9], in [10], in assay [15] and in assay [16] was “inactive” throughout. For the same compound, the Potency result in [17], in assay [12] and in assay [13] was “inactive” in each case. For the same compound, the outcome in assay [14] was inactive.
Turning to `N#CCCSCCC#N`, the Potency result in [2], in assay [3], in assay [4], in [5], in assay [6] and in assay [9] was “inactive” each time. Further, the Potency entry in assay [10], in assay [15], in [16], in assay [17], in [12] and in assay [13] was “inactive” throughout.
On to `Oc1cc(Cl)c(Cl)c(Cl)c1`, for which, in [20], the outcome was inactive. Besides, the Potency result in assay [6], in assay [7], in assay [8] and in [11] was “inactive” in each case. Besides, the Potency in assay [9] was 36.9 µM (active); in assay [10] it was 41.4 µM (active); in assay [18], 29.1 µM (active).
In the case of `CC(c1ccc(O)cc1)c1ccc(O)cc1`, the Potency result in assay [3], in assay [6], in assay [9], in assay [10], in assay [15] and in assay [16] was “inactive” throughout. The Potency entry in assay [17], in [12] and in assay [13] was “inactive” in each case. For the same compound, the Potency entry in assay [18] was “inactive and 61.1 µM (active)”. Further, the outcome in [14] was inactive.
With `Cc1cc(C)cc(OP(=O)(Oc2cc(C)cc(C)c2)Oc2cc(C)cc(C)c2)c1`, the Potency result in assay [5], in assay [6], in [7], in [8], in assay [10] and in assay [15] was “inactive” each time. In addition, the Potency entry in assay [16], in [17], in [18], in assay [12] and in assay [13] was “inactive” throughout. Further, the call in [20] was inactive.
With `O=C(O)c1cc[c]([Hg][Cl])cc1`, the Potency in assay [1] is 49 µM (active); in assay [5], 27.5 µM (active); in assay [9], 24.5 µM (active); in assay [10], 21.9 µM (active); in assay [17], 24.3 µM (active); in assay [18] it was 4.86 µM (active). Besides, the Potency result in [4], in [6], in [7], in [15] and in assay [16] was “inactive” each time.

The record behind these values is PubChem BioAssay (Tox21).
